Data as given in the supplement of paper PMC10723795.
± gives the standard deviation of the averaged measurements.

Assays:
DLD1 = assay: nucleolar normality score relative to DMSO (fraction of DMSO control); RPE1 is a non-cancer human cell line; higher = more normal nucleoli (less nucleolar stress)
Method: (§1)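 Selected screen hits were validated in hTERT lines (BJ5TA, CHON-002, RPE1) and cancer lines (DLD1, HCT116). Cells were immunostained for nucleolin and UBF and the nucleolar normality score was measured per field of view, with 4 fields per drug. Scores are normalized to each cell line's own DMSO control. Dose and time are not stated for this panel.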

HCT116 = assay: as above
Method: as §1

CC[C@@]1(O)C(=O)OCc2c1cc1n(c2=O)Cc2cc3ccccc3nc2-1 [Camptothecin]
nucleolar normality score (DLD1): 0.402 ± 0.049
nucleolar normality score (HCT116): 0.407 ± 0.015
